Assay results published in PubChem BioAssay AID602385 (Sanford-Burnham Center for Chemical Genomics, 2012).
About 180 (7.8%) of roughly 2,300 compounds were called active. This excerpt belongs to a sample that is enriched for actives. A number with no mark means an inactive call.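 Rule for the calls: active = average inhibition of at least 30% in the single-concentration confirmation test; inactive = the rest.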

What follows are molecules tested against DNA (cytosine-5)-methyltransferase 1 (Homo sapiens) (UniProt P26358) (assay: inhibition of human DNMT1, hit confirmation – biochemical, molecular beacon, fluorescence, single concentration (AID 602385)). Conditions: DNMT1 molecular beacon HinP1I cleavage, at 10 µM, active compounds read high.
Chain of DNA (cytosine-5)-methyltransferase 1 (Homo sapiens) (P26358 504-1616 limits assumed): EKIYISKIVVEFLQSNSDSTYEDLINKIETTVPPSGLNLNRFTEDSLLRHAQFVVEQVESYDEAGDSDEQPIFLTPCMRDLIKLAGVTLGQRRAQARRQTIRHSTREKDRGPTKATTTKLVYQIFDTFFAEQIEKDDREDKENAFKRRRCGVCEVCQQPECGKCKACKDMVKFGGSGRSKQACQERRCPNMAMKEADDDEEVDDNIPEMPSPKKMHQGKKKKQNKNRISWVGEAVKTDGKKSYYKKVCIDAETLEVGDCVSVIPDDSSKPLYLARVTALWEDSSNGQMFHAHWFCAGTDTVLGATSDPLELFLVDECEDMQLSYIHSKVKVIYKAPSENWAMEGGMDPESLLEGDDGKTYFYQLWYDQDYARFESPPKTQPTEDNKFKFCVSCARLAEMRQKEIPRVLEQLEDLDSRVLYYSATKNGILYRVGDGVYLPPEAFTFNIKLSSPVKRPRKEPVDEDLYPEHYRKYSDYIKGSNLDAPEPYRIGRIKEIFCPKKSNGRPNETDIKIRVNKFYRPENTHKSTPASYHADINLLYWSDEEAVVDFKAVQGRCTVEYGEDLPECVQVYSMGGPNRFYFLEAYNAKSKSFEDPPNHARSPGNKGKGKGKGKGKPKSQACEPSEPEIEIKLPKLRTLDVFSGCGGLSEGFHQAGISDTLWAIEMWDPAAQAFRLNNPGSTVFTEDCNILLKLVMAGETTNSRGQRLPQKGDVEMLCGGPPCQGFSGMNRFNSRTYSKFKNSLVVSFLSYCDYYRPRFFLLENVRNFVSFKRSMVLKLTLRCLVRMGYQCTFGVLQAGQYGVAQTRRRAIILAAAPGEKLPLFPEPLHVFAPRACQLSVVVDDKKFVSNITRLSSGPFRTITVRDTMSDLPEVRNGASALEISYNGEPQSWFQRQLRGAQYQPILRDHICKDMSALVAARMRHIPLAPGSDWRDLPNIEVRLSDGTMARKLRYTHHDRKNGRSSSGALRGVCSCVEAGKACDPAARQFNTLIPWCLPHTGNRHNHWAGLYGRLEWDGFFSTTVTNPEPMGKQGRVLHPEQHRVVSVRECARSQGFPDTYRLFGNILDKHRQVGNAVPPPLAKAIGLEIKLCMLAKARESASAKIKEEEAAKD
In the case of `Cc1c(C(=O)O)cccc1-n1c(C)cc(/C=C2\C(=O)NC(=O)N(c3ccc4c(c3)OCO4)C2=O)c1C`, the inhibition was 35.1% (active).
`O=C1NC(=O)N(Cc2ccco2)C(=O)/C1=C\c1ccc(-c2ccc(F)cc2)o1` was tested, and the inhibition was 8.93%.
Molecule `CC1=C(C(=O)Nc2ccccc2)SCCO1` has an inhibition of 6.68%.
